In PubChem BioAssay (Tox21):
Values joined by “and” are separate entries in the source; they are usually repeats but may differ in a detail not shown here. Equal entries are not always repeated. Unmarked numbers belong to inactive results. Results filed as inconclusive are left out. Entries that show only a call come without a potency. Active and inactive are the calls of the source. Unless noted, calls follow the shape of the dose curve; as a rule, active = well fitted curve in the direction sought with a large enough effect in the repeat runs; inconclusive = weak or mixed curves; inactive = no such curve, though single readings can be large; an effect the other way counts as inactive or inconclusive.

Tests used:
[1] = qHTS assay to identify small molecule antagonists of the estrogen receptor alpha (ER-alpha) signaling pathway using the BG1 cell line in the presence of 0.1 nM 17-beta-estradiol - cell viability counter screen (AID 1259241); also: nearly all actives have a fitted effect of over 40% in size; also: potency is read from the fitted curve at half-maximal effect
How it was run: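 Cytotoxicity counter-screen: live-cell protease activity measured by fluorescence (30 min reagent step) in the same wells. Cells were VM7Luc4E2 with endogenous ER-alpha and ERE-driven luciferase, treated 22 hr at 37C alongside 0.1 nM 17beta-estradiol final.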

[2] = qHTS assay to identify small molecule antagonists of the androgen receptor (AR) signaling pathway using the MDA cell line in the presence of 0.5 nM R1881 - cell viability counter screen (AID 1259242); also: nearly all actives have a fitted effect of over 45% in size; also: potency is read from the fitted curve at half-maximal effect
How it was run: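 Counter screen for cytotoxicity run in the same wells as the AR antagonist reporter screen: MDA-kb2 cells were treated 16 hr with test compounds and 0.5 nM R1881, then live-cell protease activity was measured by fluorescence.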

[3] = biological target: Androgen receptor (Homo sapiens) (UniProt P10275); assay: qHTS assay to identify small molecule antagonists of the androgen receptor (AR) signaling pathway using the MDA cell line in the presence of 0.5 nM R1881 (AID 1259243); also: potency is read from the fitted curve at half-maximal effect; nearly all actives have a fitted effect of over 50% in size
How it was run: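 Luciferase luminescence is the read-out: compounds are tested for suppressing 0.5 nM R1881-driven MMTV reporter activity in MDA-kb2 cells after 16 hr at 37C.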

[4] = biological target: Estrogen receptor (Homo sapiens) (UniProt P03372); assay: qHTS assay to identify small molecule antagonists of the estrogen receptor alpha (ER-alpha) signaling pathway using the BG1 cell line in the presence of 0.1 nM 17-beta-estradiol (AID 1259244); also: nearly all actives have a fitted effect of over 50% in size; also: potency is read from the fitted curve at half-maximal effect
How it was run: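 Cells: VM7Luc4E2, endogenous ER-alpha, 4x ERE-luc stable. Pre-culture 5 d, phenol red-free, charcoal-stripped FBS. Plated 24 h, compound + E2 0.1 nM final, 22 h 37C/5% CO2. Readout ONE-Glo luminescence.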

[5] = qHTS assay to identify small molecule HDAC inhibitors (AID 1259364); also: top concentration of the series differs between compounds; nearly all actives have a fitted effect of over 45% in size
How it was run: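 Luminescence from a cell-permeant luminogenic class I/II HDAC substrate reports endogenous deacetylase activity in intact HCT-116 cells treated with compounds for 2 h.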

[6] = qHTS assay to identify small molecule HDAC inhibitors - cell viability counter screen (AID 1259365); also: nearly all actives have a fitted effect of over 50% in size; also: potency is read from the fitted curve at half-maximal effect
How it was run: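 CellTiter-Glo luminescence (30 min, room temperature) reported viability after a 2 h compound exposure at 37 C. Cells: wild-type HCT-116, 1,500 per well, seeded the night before.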

[7] = qHTS assay to identify small molecule agonists of the sonic hedgehog signaling (Shh) pathway - cell viability counter screen (AID 1259366); also: nearly all actives have a fitted effect of over 50% in size; also: potency is read from the fitted curve at half-maximal effect
How it was run: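 Cytotoxicity counter screen: CellTiter-Fluor reagent added after 23 h compound exposure, then 1 h at 37C and fluorescence read. Cells were 3T3 Gli1-Luc, seeded 2,000 per well and dosed 4 h post-plating.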

[8] = qHTS assay to identify small molecule agonists of the sonic hedgehog signaling (Shh) pathway (AID 1259368; calls by dose curve;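 also: NIH/3T3-derived 3T3Gli1-Luc cells carrying a stable Gli1-driven firefly luciferase reporter; series mostly up to about 92 µM; nearly all actives have a fitted effect of over 15% in size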)
How it was run: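 3T3Gli1-Luc (NIH/3T3 clone, stable Gli1-Luc); 4 hr pre-incubation, then cpd in DMSO 24 hr, 37 C/5% CO2; luciferase reagent 30 min RT; luminescence.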

[9] = biological target: Estrogen receptor beta (Homo sapiens) (UniProt Q92731); assay: qHTS assay to identify small molecule antagonists of the estrogen receptor beta (ER-beta) signaling pathway (AID 1259378; active = well fitted inhibition curve with a large enough effect in the signal ratio in the repeat runs, not every such curve was filed as active; the % refers to the signal ratio; also: potency is read from the fitted curve at half-maximal effect)
How it was run: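 ER-beta-UAS-bla HEK293T cells in 2% charcoal-stripped FBS medium treated with compound plus 1nM final 17-beta-estradiol for 16 hr at 37C. Beta-lactamase reporter read by FRET substrate fluorescence after 2 hours at room temperature.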

[10] = qHTS assay to identify small molecule agonists of the estrogen receptor beta (ER-beta) signaling pathway - cell viability counter screen (AID 1259380); also: nearly all actives have a fitted effect of over 30% in size; also: potency is read from the fitted curve at half-maximal effect
How it was run: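 HEK293T ER-beta-UAS-bla; 2% CS-FBS; 6 hr pre-plate, 16 hr cpd at 37C/5% CO2; LiveBLAzer read first, then CellTiter-Glo 30 min RT, luminescence.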

[11] = biological target: Androgen receptor (Homo sapiens) (UniProt P10275); assay: qHTS assay to identify small molecule agonists of the androgen receptor (AR) signaling pathway in the presence of an antagonist (AID 1259381; calls by dose curve; also: nearly all actives have a fitted effect of over 15% in size)
How it was run: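 MDA-kb2 cells, 3,000/well, rested 5hr at 37C/0% CO2 → nilutamide 3.0uM final or buffer → compounds, 15 conc. → 16hr at 37C → ONE-Glo, 30min RT → luminescence.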

[12] = qHTS assay to identify small molecule antagonists of the estrogen receptor beta (ER-beta) signaling pathway - cell viability counter screen (AID 1259382); also: nearly all actives have a fitted effect of over 55% in size; also: potency is read from the fitted curve at half-maximal effect
How it was run: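 Cells: ER-beta-UAS-bla HEK293T, 2,000/well, 2% CS-FBS, 6 hr settle. Cpd + E2 (1nM final), 16 hr, 37C/5% CO2. Bla FRET substrate 2 hr RT, then CellTiter-Glo 30 min RT, luminescence.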

[13] = qHTS assay to identify small molecule agonists or antagonists of the thyroid stimulating hormone receptor (TSHR) signaling pathway - wild type cell line counter screen (AID 1259384; calls by dose curve)
How it was run: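 Wild-type Hek293 cells, 800/well, 18 h at 37C, then compound with Ro20-1724 for 30 min RT. cAMP by HTRF (cAMP-d2/anti-cAMP cryptate), 1 h RT, fluorescence read. 15 concentrations, triplicates.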

[14] = qHTS assay to identify small molecule phospholipidosis (PLD) inducers (AID 1259344; active = well fitted curve in the direction sought with a large enough effect; an effect the other way counts as inactive or inconclusive)
How it was run: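 Quantitative HTS in HepG2: compound plus LipidTOX Red dye for 24 h, paraformaldehyde fixation with Hoechst 33342, widefield high-content imaging; amiodarone as positive and DMSO as negative control.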

[15] = qHTS assay to identify small molecule antagonists of the sonic hedgehog signaling (Shh) pathway - cell viability counter screen (AID 1259367); also: nearly all actives have a fitted effect of over 55% in size; also: potency is read from the fitted curve at half-maximal effect
How it was run: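 Seed 3T3 Gli1-Luc cells at 2,000 per well; incubate 4 hr; add compound in DMSO, then conditioned medium; incubate at 37C with 5% CO2; add CellTiter-Fluor after 23 hr; read fluorescence 1 hr later.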

[16] = qHTS assay to identify small molecule antagonists of the sonic hedgehog signaling (Shh) pathway (AID 1259369; calls by dose curve; also: nearly all actives have a fitted effect of over 45% in size; also: potency is read from the fitted curve at half-maximal effect)
How it was run: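 3T3Gli1-Luc, conditioned-medium-stimulated, 24hr cpd, 37C/5% CO2; Gli1-driven firefly Luc luminescence after 30min RT with luciferase reagent. Cells plated 4hr before cpd.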

[17] = biological target: Estrogen receptor beta (Homo sapiens) (UniProt Q92731); assay: qHTS assay to identify small molecule agonists of the estrogen receptor beta (ER-beta) signaling pathway (AID 1259377; active = well fitted activation curve with a large enough effect in the signal ratio in the repeat runs, not every such curve was filed as active; the % refers to the signal ratio)
How it was run: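 Ratiometric beta-lactamase FRET read-out came after 2 h substrate loading at room temperature. It followed 16 h compound treatment at 37C of GripTite HEK293T cells carrying a UAS-bla reporter, plated in 2% charcoal-stripped FBS medium.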

[18] = qHTS assay to identify small molecule agonists of the androgen receptor (AR) signaling pathway in the presence of an antagonist - cell viability counter screen (AID 1259379);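 also: MDA-kb2 human breast cancer cells carrying an MMTV luciferase reporter; series mostly up to about 92 µM; nearly all actives have a fitted effect of over 25% in size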
How it was run: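 Cells: MDA-kb2 (MMTV-luc, AR and GR elements), 3,000/well, 5 hr settle. Added: nilutamide 3.0uM final, then compounds (15 conc.). Incubation: 16 hr, 37C, no CO2. Read-out: CellTiter-Fluor, 1 hr, fluorescence.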

[19] = biological target: Estrogen receptor (Homo sapiens) (UniProt P03372); assay: qHTS assay to identify small molecule agonists of the estrogen receptor alpha (ER-alpha) signaling pathway in the presence of an antagonist (AID 1259383; calls by dose curve; also: top concentration of the series differs between compounds; nearly all actives have a fitted effect of over 15% in size)
How it was run: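 VM7Luc4E2, endog. ER-alpha + 4×ERE-luc; charcoal-stripped FBS, phenol red-free, 5 d; 24hr plating; +10.0nM ICI-182,780 (final); cpds 15 conc, 22hr, 37C/5% CO2; ONE-Glo luminescence.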

[20] = biological target: Thyrotropin receptor (Homo sapiens) (UniProt P16473); assay: qHTS assay to identify small molecule antagonists of the thyroid stimulating hormone receptor (TSHR) signaling pathway (AID 1259385; calls by dose curve; also: nearly all actives have a fitted effect of over 20% in size)
How it was run: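 TSHR-HEK293 cells (800/well) plated 18 h, then compounds with Ro20-1724 and TSH at 1.5 ng/mL final, 30 min at room temperature. cAMP quantified by HTRF (cAMP-d2/anti-cAMP-cryptate, 1 h); 15 concentrations in triplicate.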

Chain of Estrogen receptor beta (Homo sapiens) (Q92731 whole entry, looked up): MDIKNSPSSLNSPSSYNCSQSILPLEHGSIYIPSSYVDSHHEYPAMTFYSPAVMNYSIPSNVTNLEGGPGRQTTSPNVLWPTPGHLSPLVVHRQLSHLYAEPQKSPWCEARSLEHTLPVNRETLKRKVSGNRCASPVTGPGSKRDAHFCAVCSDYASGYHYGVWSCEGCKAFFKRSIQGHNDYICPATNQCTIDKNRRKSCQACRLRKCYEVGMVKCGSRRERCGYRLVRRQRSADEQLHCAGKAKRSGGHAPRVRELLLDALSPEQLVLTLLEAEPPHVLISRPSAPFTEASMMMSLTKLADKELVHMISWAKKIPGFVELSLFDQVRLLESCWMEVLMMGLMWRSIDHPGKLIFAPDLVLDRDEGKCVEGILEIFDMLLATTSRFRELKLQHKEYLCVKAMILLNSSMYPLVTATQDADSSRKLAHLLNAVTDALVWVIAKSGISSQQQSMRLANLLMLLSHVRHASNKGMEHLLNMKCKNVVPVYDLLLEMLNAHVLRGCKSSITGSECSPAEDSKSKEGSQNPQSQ
Chain of Androgen receptor (Homo sapiens) (P10275 whole entry, looked up): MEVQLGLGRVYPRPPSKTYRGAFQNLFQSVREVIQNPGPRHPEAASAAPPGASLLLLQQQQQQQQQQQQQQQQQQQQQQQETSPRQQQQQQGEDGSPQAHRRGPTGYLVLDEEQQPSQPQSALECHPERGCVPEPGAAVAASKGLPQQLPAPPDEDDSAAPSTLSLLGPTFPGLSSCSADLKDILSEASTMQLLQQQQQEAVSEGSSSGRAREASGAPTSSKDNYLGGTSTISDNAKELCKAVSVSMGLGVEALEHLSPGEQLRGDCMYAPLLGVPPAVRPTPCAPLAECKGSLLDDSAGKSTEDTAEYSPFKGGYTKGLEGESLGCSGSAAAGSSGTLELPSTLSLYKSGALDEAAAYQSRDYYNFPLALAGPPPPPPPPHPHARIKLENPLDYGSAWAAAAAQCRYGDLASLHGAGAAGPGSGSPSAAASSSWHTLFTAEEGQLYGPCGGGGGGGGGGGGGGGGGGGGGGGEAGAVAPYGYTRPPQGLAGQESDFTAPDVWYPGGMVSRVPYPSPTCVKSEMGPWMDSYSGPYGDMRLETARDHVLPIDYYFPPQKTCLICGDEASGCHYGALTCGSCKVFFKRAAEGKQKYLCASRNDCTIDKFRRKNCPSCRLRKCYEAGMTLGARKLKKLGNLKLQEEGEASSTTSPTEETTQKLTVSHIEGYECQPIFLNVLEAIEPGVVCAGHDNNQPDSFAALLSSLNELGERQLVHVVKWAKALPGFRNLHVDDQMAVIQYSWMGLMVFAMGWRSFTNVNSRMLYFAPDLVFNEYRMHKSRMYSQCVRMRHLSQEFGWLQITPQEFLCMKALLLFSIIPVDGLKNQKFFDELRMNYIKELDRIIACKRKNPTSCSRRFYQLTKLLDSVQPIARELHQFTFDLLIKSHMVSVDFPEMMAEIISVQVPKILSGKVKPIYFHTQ
Chain of Estrogen receptor (Homo sapiens) (P03372 whole entry, looked up): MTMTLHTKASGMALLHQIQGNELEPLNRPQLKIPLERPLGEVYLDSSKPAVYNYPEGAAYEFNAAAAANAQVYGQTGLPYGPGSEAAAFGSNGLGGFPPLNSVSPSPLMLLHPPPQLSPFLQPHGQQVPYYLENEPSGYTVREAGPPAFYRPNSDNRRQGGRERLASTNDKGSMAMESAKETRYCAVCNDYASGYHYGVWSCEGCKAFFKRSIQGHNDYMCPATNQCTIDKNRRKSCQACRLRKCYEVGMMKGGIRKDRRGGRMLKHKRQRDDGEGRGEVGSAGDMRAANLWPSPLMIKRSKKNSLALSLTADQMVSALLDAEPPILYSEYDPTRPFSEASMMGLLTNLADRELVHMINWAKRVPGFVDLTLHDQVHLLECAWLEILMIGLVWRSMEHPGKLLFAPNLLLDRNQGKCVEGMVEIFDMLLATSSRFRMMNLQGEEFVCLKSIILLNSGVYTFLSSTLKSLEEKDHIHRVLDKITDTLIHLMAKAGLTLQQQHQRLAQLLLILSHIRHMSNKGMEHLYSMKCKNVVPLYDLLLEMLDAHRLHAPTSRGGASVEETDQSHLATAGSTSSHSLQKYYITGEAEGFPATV
Chain of Thyrotropin receptor (Homo sapiens) (P16473 whole entry, looked up): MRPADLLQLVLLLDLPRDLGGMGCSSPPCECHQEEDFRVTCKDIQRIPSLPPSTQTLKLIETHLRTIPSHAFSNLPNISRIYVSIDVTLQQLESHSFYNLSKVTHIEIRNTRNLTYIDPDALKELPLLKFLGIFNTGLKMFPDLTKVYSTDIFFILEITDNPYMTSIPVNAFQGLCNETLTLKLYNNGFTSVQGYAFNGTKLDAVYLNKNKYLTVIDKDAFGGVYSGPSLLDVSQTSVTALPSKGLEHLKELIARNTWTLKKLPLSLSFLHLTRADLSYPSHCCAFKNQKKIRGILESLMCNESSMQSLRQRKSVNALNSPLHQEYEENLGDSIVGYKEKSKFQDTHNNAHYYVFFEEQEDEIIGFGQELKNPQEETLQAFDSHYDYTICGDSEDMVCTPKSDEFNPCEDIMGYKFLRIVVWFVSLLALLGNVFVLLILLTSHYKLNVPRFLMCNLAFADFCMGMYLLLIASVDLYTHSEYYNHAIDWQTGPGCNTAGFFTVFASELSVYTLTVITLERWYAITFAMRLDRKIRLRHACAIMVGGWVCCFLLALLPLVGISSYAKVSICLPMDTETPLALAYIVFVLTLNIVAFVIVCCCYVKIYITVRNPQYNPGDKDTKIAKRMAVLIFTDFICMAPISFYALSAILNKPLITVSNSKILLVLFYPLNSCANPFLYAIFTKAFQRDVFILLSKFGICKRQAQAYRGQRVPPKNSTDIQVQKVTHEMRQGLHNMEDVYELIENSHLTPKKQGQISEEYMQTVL

CCOC(=O)c1nc(C(Cl)(Cl)Cl)n(-c2ccc(Cl)cc2Cl)n1
Potency [1]: inactive
Potency [2]: inactive
Potency [3]: 61.1 µM (active)
Potency [4]: inactive
Potency [5]: inactive
Potency [6]: inactive
Potency [7]: inactive
Potency [8]: inactive
Potency [9]: 54.5 µM (active)
Potency [10]: 54.5 µM (active)
Potency [11]: inactive
Potency [12]: 61.1 µM (active)
outcome [13]: inactive

CCCCC(CC)CN=C(N)NC(N)=NCCCCCCN=C(N)NC(N)=NCC(CC)CCCC (configuration not stated)
Potency [1]: 29.8 µM (active)
Potency [2]: 18.8 µM (active)
Potency [3]: 11.9 µM (active)
Potency [4]: 21.1 µM (active)
Potency [14]: inactive
Potency [5]: inactive
Potency [6]: 29.8 µM (active)
Potency [7]: 23.7 µM (active)
Potency [15]: 21.1 µM (active)
Potency [8]: inactive
Potency [16]: 3.76 µM (active)
Potency [10]: 23.7 µM (active)
Potency [11]: inactive
Potency [12]: 13.3 µM (active)

CC(=O)OCC(C)OC(C)=O (configuration not stated)
Potency [1]: inactive
Potency [2]: inactive
Potency [4]: inactive
Potency [5]: inactive
Potency [6]: inactive
Potency [7]: inactive
Potency [15]: inactive
Potency [8]: inactive
Potency [16]: 68.6 µM (active)
Potency [17]: inactive
Potency [9]: inactive
Potency [18]: inactive
Potency [10]: inactive
Potency [19]: inactive
outcome [13]: inactive
Potency [20]: inactive

CCCCCCCCCCCCCCCS(=O)(=O)Oc1ccccc1
Potency [1]: inactive
Potency [2]: inactive
Potency [4]: inactive
Potency [5]: inactive
Potency [6]: inactive
Potency [7]: inactive
Potency [15]: inactive
Potency [8]: inactive
Potency [16]: inactive
Potency [17]: inactive
Potency [9]: inactive
Potency [18]: inactive
Potency [10]: inactive
Potency [19]: inactive
outcome [13]: inactive

Nc1c2ccccc2nc2ccccc12
Potency [1]: inactive
Potency [2]: inactive
Potency [4]: inactive
Potency [14]: inactive
Potency [5]: inactive
Potency [6]: inactive
Potency [15]: inactive
Potency [8]: inactive
Potency [16]: inactive
Potency [10]: 2.14 µM (active) and 3.35 µM (active)
Potency [19]: inactive
Potency [20]: inactive

C[C@]12CCC(=O)C=C1CC[C@@H]1[C@@H]2[C@@H](O)C[C@@]2(C)[C@H]1CC[C@]2(O)C(=O)COC(=O)CCC(=O)O
Potency [1]: inactive
Potency [2]: inactive
Potency [4]: inactive
Potency [5]: inactive
Potency [6]: inactive
Potency [7]: inactive
Potency [15]: inactive
Potency [8]: inactive
Potency [16]: inactive
Potency [17]: inactive
Potency [9]: inactive
Potency [18]: inactive
Potency [10]: inactive
Potency [12]: inactive
outcome [13]: inactive
Potency [20]: inactive

CCCCCCCCOc1ccccc1C(=O)Nc1ccc(C(=O)OCC[N+](C)(CC)CC)cc1
Potency [1]: inactive
Potency [2]: inactive
Potency [4]: inactive
Potency [14]: inactive
Potency [5]: inactive
Potency [6]: inactive
Potency [7]: inactive
Potency [15]: inactive
Potency [8]: inactive
Potency [16]: inactive
Potency [18]: inactive
Potency [10]: 23.7 µM (active)
Potency [12]: 23.7 µM (active)
Potency [19]: inactive
outcome [13]: inactive
Potency [20]: inactive
